± gives the standard deviation of the averaged measurements. In all, about 33,000 sequences were measured (“E-score (rank enrichment, -0.5 to 0.5)”: median about -0.0043, highest 2% from about 0.24 on). This is one part of a sample in which the highest values are shown more often than they occur.
test system: 2Sp-muMax20 (muMax20 with two 2,6-bis(methyl)pyridine Cys staples); assay: PBM 8-mer E-score (E-score (rank enrichment, -0.5 to 0.5)); higher = stronger preferential binding
Description: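 Protein binding microarray (universal PBM chip covering all 10-mers in fixed probe flanks) with chemically synthesized human Max(13-93) bHLH-LZ analogs (not full-length Max) bearing noncanonical residues (hArg, Tha, Aib, Nle at 65) and aromatic Cys staples. Read-out per 8-mer (and its reverse complement): E-score (rank-based enrichment, -0.5 to 0.5) and Z-score of median probe intensity.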

Row | Sequence | PBM 8-mer E-score
1 | TCTATAAA | 0.213 ± 0.036
2 | GCTGACCA | -0.0567 ± 0.026
3 | CACTCAGG | 0.00926 ± 0.0019
4 | ACCCTCCT | -0.0498 ± 0.0072
5 | ATAGTATA | 0.11 ± 0.035
6 | ATTGTACA | 0.26 ± 0.016
7 | CCTTTAAC | -0.0714 ± 0.012
8 | AAAGGAGA | 0.0434 ± 0.019
9 | AATGCGAC | 0.0252 ± 0.028
10 | AGAGTCAA | -0.0327 ± 0.08
11 | GAGCTATC | 0.0105 ± 0.011
12 | CCTATCCC | 0.0952 ± 0.097
13 | AACGTGCA | 0.149 ± 0.025
14 | ATCACTTG | 0.101 ± 0.072
15 | ATGTAGAA | 0.246 ± 0.053
16 | CATAATTC | -0.0185 ± 0.041
17 | ATAATAAT | 0.14 ± 0.084
18 | CGTTAACA | 0.0471 ± 0.048
19 | CCATGTGA | 0.268 ± 0.087
20 | GTCTTTGA | -0.121 ± 0.016
21 | GCATGGGA | -0.0247 ± 0.032
22 | CATACCTA | 0.0465 ± 0.0019

Row | Sequence | PBM 8-mer E-score
23 | GCTATGCC | -0.00318 ± 0.017
24 | CATATTAC | 0.0498 ± 0.065
25 | ACATGTTG | 0.268 ± 0.089
26 | ATCTTAGA | 0.0255 ± 0.036
27 | ACATACGA | 0.237 ± 0.049
28 | ATAACATG | 0.229 ± 0.027
29 | CGTGGAAG | 0.163 ± 0.035
30 | ACTACTAT | 0.146 ± 0.12
31 | TCCCATAA | 0.0959 ± 0.053
32 | AAGCGCTT | 0.29 ± 0.074
33 | GCTAAGTA | 0.034 ± 0.091
34 | ATATACTA | 0.285 ± 0.027
35 | GCATAAGA | 0.0752 ± 0.0016
36 | CCCCCAAA | -0.195 ± 0.075
37 | AATGTAAA | 0.311 ± 0.014
38 | CAAAACCA | 0.218 ± 0.056
39 | ATGATATG | 0.199 ± 0.075
40 | AACCCACG | 0.17 ± 0.037
41 | AAACGGTG | -0.0442 ± 0.0089
42 | GTGCGTAA | 0.0529 ± 0.0043
43 | ATGGGCGA | 0.0316 ± 0.058
44 | CATGCACA | 0.251 ± 0.033

Row | Sequence | PBM 8-mer E-score
45 | GTTACATA | 0.106 ± 0.096
46 | ATATATCC | 0.285 ± 0.096
47 | CATGCTTC | 0.244 ± 0.013
48 | CAGAGGTC | -0.182 ± 0.051
49 | GGTGATCA | 0.0137 ± 0.0046
50 | ACATTCAG | 0.0112 ± 0.042
51 | AAGCATGA | 0.0552 ± 0.075
52 | GTATTTTA | 0.0916 ± 0.055
53 | AAACTGTA | 0.00471 ± 0.023
54 | TCAGGTCA | -0.126 ± 0.038
55 | TTCGGCAA | 0.0437 ± 0.12
56 | CTAGGGGC | 0.0163 ± 0.073
57 | ATGGATGA | 0.053 ± 0.022
58 | ACTCCGGA | 0.0232 ± 0.032
59 | AATATAAC | 0.203 ± 0.11
60 | GGGCAAAC | -0.0742 ± 0.046
61 | CTCATGCC | 0.0321 ± 0.035
62 | ATAGTAAT | 0.19 ± 0.084
63 | ACATAGCG | 0.00456 ± 0.11
64 | ACCGCACT | -0.193 ± 0.07
65 | GAACGAAC | -0.022 ± 0.033
66 | ACTTTATG | 0.281 ± 0.065

Row | Sequence | PBM 8-mer E-score
67 | AGGGGACT | -0.0296 ± 0.079
68 | ACATTATA | 0.282 ± 0.0059
69 | ACAAACTA | 0.115 ± 0.0062
70 | ATATCATA | 0.255 ± 0.085
71 | CCACAGTA | 0.0513 ± 0.067
72 | TATTAACA | 0.218 ± 0.011
73 | ACACCAGA | -0.0516 ± 0.0077
74 | ATCAATTC | 0.159 ± 0.024
75 | AGTAACAG | 0.09 ± 0.031
76 | GATGCTGA | -0.077 ± 0.021
77 | ATGATAGG | 0.00318 ± 0.11
78 | GTCCTTGA | -0.198 ± 0.017
79 | ACACAGAA | 0.0709 ± 0.022
80 | ACCACATG | 0.318 ± 0.0037
81 | CCATTTAC | 0.106 ± 0.12
82 | TATAAAAA | 0.307 ± 0.015
83 | GATGTGAA | 0.177 ± 0.043
84 | AACAATTG | 0.0804 ± 0.12
85 | ATGTAATA | 0.278 ± 0.0077
86 | AATCATGG | 0.129 ± 0.0058

Source: the supplement of paper PMC12636033
